Measured values as given in PubChem BioAssay (NCATS).
Records with an inconclusive call do not appear. Activity calls are given as the source filed them. Unless noted, the call rests on the fitted dose curve; in most records, active means well fitted curve in the direction sought with a large enough effect; inconclusive means small, poorly fitted or top-dose-only effect, or another doubt; inactive means no such curve, though single readings can be large; an effect the other way counts as inactive or inconclusive.

What was measured:
[1] = molecular target: ATP-dependent 6-phosphofructokinase (Trypanosoma brucei brucei) (UniProt O15648); assay: qHTS Assay to Find Inhibitors of T. brucei phosphofructokinase: hit validation (AID 492961);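 further: luminescence reports ADP formed as PFK phosphorylates fructose-6-phosphate with ATP; series mostly up to about 51 µM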
Sequence of ATP-dependent 6-phosphofructokinase (Trypanosoma brucei brucei) (O15648 whole entry, looked up): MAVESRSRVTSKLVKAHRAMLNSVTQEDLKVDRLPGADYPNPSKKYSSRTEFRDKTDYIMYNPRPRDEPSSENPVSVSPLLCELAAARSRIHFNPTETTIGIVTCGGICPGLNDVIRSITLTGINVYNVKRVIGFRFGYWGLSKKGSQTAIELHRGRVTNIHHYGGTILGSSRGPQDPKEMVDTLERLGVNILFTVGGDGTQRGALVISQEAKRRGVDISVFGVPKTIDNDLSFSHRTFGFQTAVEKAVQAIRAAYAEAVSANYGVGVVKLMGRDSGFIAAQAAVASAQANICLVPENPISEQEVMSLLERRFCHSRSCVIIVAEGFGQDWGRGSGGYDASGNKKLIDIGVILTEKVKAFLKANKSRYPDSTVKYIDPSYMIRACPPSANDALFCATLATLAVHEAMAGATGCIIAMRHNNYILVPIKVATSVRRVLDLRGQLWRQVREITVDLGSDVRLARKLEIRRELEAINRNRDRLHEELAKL
Method in brief: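 Percent activity derived from corrected luminescence, normalized between 0x and 1x enzyme controls, then fitted to concentration-response curves. Conditions: 1.25 nM PFK, 0.1 mM ATP, 0.5 mM F6P, 45 min RT.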

[2] = molecular target: Thioredoxin reductase 1, cytoplasmic (Rattus norvegicus) (UniProt O89049); assay: qHTS Assay for Substrates of Mammalian Selenoprotein Thioredoxin Reductase 1 (TrxR1) (AID 488772);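 further: series mostly up to about 57 µM; a drop in NADPH fluorescence below the no-compound background marks a TrxR1 substrate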
Sequence of Thioredoxin reductase 1, cytoplasmic (Rattus norvegicus) (O89049 whole entry, looked up): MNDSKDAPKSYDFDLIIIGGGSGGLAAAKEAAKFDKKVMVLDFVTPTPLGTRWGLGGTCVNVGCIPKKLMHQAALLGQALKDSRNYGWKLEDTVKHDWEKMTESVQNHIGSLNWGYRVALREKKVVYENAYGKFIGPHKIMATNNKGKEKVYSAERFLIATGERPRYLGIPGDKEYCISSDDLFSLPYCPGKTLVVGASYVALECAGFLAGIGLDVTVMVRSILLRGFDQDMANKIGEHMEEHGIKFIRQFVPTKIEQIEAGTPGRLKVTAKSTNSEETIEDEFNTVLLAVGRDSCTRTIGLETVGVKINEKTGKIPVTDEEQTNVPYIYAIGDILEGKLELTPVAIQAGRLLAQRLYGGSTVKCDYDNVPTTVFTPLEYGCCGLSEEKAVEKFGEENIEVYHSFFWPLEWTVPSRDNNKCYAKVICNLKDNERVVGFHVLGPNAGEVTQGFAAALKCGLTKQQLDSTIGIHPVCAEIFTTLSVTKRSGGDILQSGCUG
Method in brief: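 In this dual-purpose format, potential substrates are identified from the first fluorescence read after selenite addition, not from the 8-minute delta. Rat enzyme is preincubated with NADPH and then with compound at ~22 deg C.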

[3] = molecular target: Flap endonuclease 1 (Homo sapiens) (UniProt P39748); assay: qHTS Validation Assay for the Inhibitors of Human Flap endonuclease 1 (FEN1) (AID 488816)
Sequence of Flap endonuclease 1 (Homo sapiens) (P39748 whole entry, looked up): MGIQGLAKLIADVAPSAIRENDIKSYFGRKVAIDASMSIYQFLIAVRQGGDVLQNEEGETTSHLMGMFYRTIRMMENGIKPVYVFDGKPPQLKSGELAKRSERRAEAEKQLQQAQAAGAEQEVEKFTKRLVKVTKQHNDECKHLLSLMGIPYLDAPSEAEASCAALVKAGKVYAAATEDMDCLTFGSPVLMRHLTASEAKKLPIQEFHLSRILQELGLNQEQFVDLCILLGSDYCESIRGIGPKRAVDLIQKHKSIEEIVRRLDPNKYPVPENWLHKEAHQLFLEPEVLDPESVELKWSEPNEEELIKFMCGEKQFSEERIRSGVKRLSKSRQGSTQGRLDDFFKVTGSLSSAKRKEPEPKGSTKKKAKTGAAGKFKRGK
Method in brief: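 Steps: add FEN1 (10 nM reagent) or buffer only; pin compounds; hold 15 min at room temperature; start with substrate, 50 nM final; read at 0 and 15 min; correct, normalize and fit a four-parameter Hill curve.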

[4] = molecular target: M-phase phosphoprotein 8 (Homo sapiens) (UniProt Q99549); assay: qHTS Validation Assay for Inhibitors for MPP8 Chromodomain Interactions with Methylated Histone Tails (AID 488949); further: top concentration of the series differs between compounds; nearly all actives have a fitted effect of over 55% in size
Sequence of M-phase phosphoprotein 8 (Homo sapiens) (Q99549 whole entry, looked up): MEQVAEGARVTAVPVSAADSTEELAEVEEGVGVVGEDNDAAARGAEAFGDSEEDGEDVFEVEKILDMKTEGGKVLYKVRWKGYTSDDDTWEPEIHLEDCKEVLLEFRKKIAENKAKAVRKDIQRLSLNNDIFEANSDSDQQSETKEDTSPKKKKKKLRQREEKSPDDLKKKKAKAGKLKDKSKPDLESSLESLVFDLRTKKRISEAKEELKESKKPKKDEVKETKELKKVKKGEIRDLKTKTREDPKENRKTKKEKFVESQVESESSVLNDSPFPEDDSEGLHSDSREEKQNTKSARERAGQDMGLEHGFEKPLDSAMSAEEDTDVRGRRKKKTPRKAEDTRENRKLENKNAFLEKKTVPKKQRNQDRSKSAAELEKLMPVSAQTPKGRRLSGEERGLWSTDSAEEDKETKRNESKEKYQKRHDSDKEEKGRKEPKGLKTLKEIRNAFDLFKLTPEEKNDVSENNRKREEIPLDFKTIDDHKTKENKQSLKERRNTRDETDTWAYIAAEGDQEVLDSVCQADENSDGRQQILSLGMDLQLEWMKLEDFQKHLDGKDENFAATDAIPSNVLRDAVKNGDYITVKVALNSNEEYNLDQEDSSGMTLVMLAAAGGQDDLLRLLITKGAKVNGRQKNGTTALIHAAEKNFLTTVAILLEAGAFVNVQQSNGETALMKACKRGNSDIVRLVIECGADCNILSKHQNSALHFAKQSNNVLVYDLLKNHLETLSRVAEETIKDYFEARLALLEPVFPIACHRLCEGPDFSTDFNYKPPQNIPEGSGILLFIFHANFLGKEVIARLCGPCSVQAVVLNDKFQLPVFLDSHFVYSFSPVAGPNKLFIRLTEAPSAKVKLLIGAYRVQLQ
Method in brief: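 MPP8 (50 nM) was pre-bound to 50 nM biotinylated H3(1-18)K9me3 peptide in PBS pH 7.4 with 0.01% Tween-20. Compounds were then added for 30 min at room temperature, and complex disruption was read by AlphaScreen with streptavidin donor and nickel-chelate acceptor beads.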

[5] = molecular target: Chromobox protein homolog 1 (Homo sapiens) (UniProt P83916); assay: qHTS Validation Assay for Inhibitors of HP1-beta Chromodomain Interactions with Methylated Histone Tails (AID 488953); further: nearly all actives have a fitted effect of over 50% in size; further: potency means the concentration at half of the fitted maximal effect
Sequence of Chromobox protein homolog 1 (Homo sapiens) (P83916 whole entry, looked up): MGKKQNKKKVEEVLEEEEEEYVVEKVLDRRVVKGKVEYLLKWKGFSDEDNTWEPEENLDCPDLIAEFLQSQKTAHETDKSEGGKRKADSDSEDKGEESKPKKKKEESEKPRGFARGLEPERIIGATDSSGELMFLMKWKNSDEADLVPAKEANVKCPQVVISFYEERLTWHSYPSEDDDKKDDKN
Method in brief: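 Compounds pinned into a preassembled complex of HP1-beta and trimethyl-K9 histone H3(1-18) biotin peptide (50 nM each; PBS pH 7.4, 0.01% Tween-20). After 30 min, bead-based AlphaScreen detection followed.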

[6] = molecular target: Methanococcus maripaludis chaperonin (MmCpn) (UniProt Q6LX38); assay: High-Throughput Screening for Modulators of Cytosolic Chaperonin Activity: MmCpn Primary Screen (AID 488978);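 further: 50 nM MmCpn enzyme hydrolysing 30 µM ATP at 37 °C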
Method in brief: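 MmCpn at 50 nM final was preincubated 5 min at RT with compound. ATP was then added at 30 uM final for 10 min at 37 C. ADP formed was detected by Transcreener HTRF (665/590 nm).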

[7] = molecular target: Transient receptor potential cation channel subfamily V member 1 (Homo sapiens) (UniProt Q8NER1); assay: HTS Assay for Compounds that Act as Enhancers of the Vanilloid Receptor 1 (AID 488979)
Sequence of Transient receptor potential cation channel subfamily V member 1 (Homo sapiens) (Q8NER1 whole entry, looked up): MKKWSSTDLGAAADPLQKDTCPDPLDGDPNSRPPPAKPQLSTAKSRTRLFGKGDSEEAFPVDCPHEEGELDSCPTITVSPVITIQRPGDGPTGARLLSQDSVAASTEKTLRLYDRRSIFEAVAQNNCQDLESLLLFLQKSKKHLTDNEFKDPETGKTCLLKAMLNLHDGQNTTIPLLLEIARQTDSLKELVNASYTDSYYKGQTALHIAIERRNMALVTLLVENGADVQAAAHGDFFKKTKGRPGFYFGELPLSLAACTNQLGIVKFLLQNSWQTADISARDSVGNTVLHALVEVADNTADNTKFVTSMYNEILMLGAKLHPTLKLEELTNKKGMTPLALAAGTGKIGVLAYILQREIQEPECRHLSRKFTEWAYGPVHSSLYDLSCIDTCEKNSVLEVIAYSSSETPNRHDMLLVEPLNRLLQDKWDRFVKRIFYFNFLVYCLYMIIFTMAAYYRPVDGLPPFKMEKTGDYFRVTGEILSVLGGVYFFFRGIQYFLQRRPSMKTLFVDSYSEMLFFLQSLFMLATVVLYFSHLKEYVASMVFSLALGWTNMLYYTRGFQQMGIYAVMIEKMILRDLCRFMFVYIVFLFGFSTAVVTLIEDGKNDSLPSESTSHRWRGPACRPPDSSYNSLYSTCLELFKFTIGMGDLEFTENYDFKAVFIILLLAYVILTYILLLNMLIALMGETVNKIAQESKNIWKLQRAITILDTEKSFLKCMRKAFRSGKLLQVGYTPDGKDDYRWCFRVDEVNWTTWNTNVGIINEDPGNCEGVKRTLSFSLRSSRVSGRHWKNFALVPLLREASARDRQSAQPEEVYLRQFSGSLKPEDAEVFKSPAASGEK
Method in brief: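 TRPV1-expressing cells loaded with Fluo-8 calcium dye; compounds added and calcium influx read kinetically for 3 min (agonist phase), then capsaicin at EC20 added and read 2 min more for enhancement. Fluorescence ex 480/em 520 nm.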

[8] = molecular target: Thyrotropin receptor (Homo sapiens) (UniProt P16473); assay: qHTS Assay for Antagonists of the Thyroid Stimulating Hormone Receptor (AID 488980); further: series mostly up to about 58 µM
Sequence of Thyrotropin receptor (Homo sapiens) (P16473 whole entry, looked up): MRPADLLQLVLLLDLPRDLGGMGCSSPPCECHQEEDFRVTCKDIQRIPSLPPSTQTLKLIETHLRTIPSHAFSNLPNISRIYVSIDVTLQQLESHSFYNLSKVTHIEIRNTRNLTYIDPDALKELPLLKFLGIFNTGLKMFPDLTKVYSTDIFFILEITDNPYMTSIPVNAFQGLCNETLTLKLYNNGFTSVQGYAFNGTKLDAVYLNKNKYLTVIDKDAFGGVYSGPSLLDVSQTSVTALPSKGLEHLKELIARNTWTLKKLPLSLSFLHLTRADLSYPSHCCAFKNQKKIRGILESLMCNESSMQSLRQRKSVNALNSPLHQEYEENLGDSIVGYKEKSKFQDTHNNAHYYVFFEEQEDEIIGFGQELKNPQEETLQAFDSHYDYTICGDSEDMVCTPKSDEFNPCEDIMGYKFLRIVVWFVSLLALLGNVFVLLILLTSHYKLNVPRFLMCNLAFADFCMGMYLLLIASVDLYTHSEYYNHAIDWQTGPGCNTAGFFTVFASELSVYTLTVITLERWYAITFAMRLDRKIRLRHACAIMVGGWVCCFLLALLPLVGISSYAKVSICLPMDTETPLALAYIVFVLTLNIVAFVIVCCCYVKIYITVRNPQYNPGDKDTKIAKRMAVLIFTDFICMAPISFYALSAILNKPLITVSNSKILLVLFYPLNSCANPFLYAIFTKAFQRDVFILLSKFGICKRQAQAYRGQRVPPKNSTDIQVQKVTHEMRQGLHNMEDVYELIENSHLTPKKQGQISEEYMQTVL
Method in brief: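 TSHR-transfected HEK293 cells (2000/well) in HEPES-buffered HBSS with 70 uM RO 20-1724 were stimulated with 4 nM TSH (EC80, final) in the presence of compound. cAMP was measured by HTRF competition after lysis and 30 min at RT.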

[9] = molecular target: D(1A) dopamine receptor (Homo sapiens) (UniProt P21728); assay: HTS Assay for Allosteric Agonists of the Human D1 Dopamine Receptor: Primary Screen for Agonists (AID 488981)
Sequence of D(1A) dopamine receptor (Homo sapiens) (P21728 whole entry, looked up): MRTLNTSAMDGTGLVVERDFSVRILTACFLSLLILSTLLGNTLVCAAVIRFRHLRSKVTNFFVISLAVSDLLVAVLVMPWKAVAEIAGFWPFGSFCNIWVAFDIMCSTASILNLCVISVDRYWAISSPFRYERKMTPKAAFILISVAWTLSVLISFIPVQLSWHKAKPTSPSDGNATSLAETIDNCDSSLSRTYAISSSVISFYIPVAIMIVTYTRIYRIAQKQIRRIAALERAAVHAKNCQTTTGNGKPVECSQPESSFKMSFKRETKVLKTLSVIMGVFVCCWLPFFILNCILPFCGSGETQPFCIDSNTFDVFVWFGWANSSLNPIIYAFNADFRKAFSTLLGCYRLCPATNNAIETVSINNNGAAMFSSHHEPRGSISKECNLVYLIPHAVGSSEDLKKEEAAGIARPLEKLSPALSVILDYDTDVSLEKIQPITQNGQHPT
Method in brief: (§1)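 Tetracycline-induced HEK293 T-REx cells force-coupled to calcium signalling were incubated overnight at 30 C and dye-loaded at room temperature. Calcium flux over 180 s after compound addition flagged agonists; a further 180 s read after EC20 dopamine flagged potentiators.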

[10] = molecular target: D(1A) dopamine receptor (Homo sapiens) (UniProt P21728); assay: HTS Assay for Allosteric Agonists of the Human D1 Dopamine Receptor: Primary Screen for Potentiators (AID 488982)
Method in brief: as §1

[11] = molecular target: D(1A) dopamine receptor (Homo sapiens) (UniProt P21728); assay: HTS Assay for Allosteric Agonists of the Human D1 Dopamine Receptor: Primary Screen for Antagonists (AID 488983);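 further: calcium flux response to an EC80 dopamine challenge measured with no-wash dye; nearly all actives have a fitted effect of over 65% in size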
Method in brief: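 In this primary screen, compounds are applied to calcium-dye-loaded HEK293 T-REx cells with force-coupled D1 expression induced overnight at 30 C. An EC80 of dopamine follows the 180 s compound phase, and calcium is monitored for a further 180 s.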

[12] = Validation screen for small molecules that induce genotoxicity in human embryonic kidney (HEK293T) cells expressing luciferase-tagged ELG1 (AID 493106)
Method in brief: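 In this validation screen, increased ELG1-luciferase signal flags compounds causing genetic stress. HEK293T reporter cells are treated 16 hr (37 °C, 5% CO2), developed with ONE-Glo for 30 min at room temperature, and imaged on a CCD-based reader.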

[13] = molecular target: ATPase family AAA domain-containing protein 5 (Homo sapiens) (UniProt Q96QE3); assay: Validation screen for small molecules that inhibit ELG1-dependent DNA repair in human embryonic kidney (HEK293T) cells expressing luciferase-tagged ELG1 (AID 493107);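 further: cells co-treated with the DNA-damaging agent 5-fluorouridine alongside compound; series mostly up to about 46 µM; inhibitors lower the ELG1-luciferase luminescence signal; nearly all actives have a fitted effect of over 70% in size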
Method in brief: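 Compounds reducing 5-fluorouridine-driven ELG1-luciferase signal in HEK293T cells were scored; exposure lasted 16 hr at 37 °C with luminescence detected via ONE-Glo.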

[14] = qHTS for Inhibitors of Cell Surface uPA Generation: Validation Assay (AID 493164);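 further: RAW 264.7 macrophage cells exposed to compound for 18 h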
Method in brief: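 Compounds are titrated over seven points (2.45 nM–38.3 uM final) onto pre-plated RAW 264.7 cells and incubated for 18 h. Retained intracellular ATP, measured with ATP-Lite, indicates blocked lethal factor entry.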

[15] = Validation screen for small molecules that induce DNA re-replication in SW480 colon adenocarcinoma cells (AID 504364)
Method in brief: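 Hoechst-stained SW480 nuclei, imaged at 405 nm excitation after 48 hr compound exposure, were counted for elevated DNA content as the re-replication signal.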

[16] = molecular target: Peptidyl-prolyl cis-trans isomerase NIMA-interacting 1 (Homo sapiens) (UniProt Q13526); assay: qHTS Validation Assay to Find Inhibitors of Pin1 (AID 504536; active means well fitted inhibition curve with a large enough effect in the polarisation, with a control signal flat, not every such curve was filed as active; the % refers to the polarisation)
Method in brief: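 Fluorescence polarization competition: compounds (titration) displace HiFluor-488-labeled Pin1-1b peptide from Pin1 (0.3 uM final) in pH 7.5 HEPES buffer with DTT, 10 min at room temperature; %Activity normalized to no-enzyme wells, curves fitted.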

[17] = molecular target: phosphoglycerate mutase (Leishmania major) (UniProt Q4Q090); assay: qHTS Validation Assay to Find Inhibitors of Phosphoglycerate Mutase (AID 504548);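 further: end-point luminescence from Kinase-GloPlus after the PGAM reaction; series mostly up to about 58 µM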
Sequence of phosphoglycerate mutase (Leishmania major) (Q4Q090 1-553): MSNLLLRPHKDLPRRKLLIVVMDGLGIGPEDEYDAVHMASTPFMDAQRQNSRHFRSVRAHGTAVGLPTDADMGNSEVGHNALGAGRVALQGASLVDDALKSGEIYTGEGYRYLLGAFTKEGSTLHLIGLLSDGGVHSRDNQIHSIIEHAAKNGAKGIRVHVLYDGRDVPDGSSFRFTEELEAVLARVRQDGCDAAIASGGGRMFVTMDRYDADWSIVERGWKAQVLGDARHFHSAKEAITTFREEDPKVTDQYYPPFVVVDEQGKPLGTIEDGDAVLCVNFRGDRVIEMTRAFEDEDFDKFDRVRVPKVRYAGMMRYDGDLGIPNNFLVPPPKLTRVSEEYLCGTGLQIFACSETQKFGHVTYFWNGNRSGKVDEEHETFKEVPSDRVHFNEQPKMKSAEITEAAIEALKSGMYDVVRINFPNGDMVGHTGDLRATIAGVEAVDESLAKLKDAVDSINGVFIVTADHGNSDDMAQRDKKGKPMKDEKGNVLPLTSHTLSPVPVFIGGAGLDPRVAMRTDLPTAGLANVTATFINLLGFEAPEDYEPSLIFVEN
Method in brief: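 L. major PGAM (1.25nM final) was added to substrate buffer and pinned compound, incubated 45 minutes at room temperature, then Kinase-GloPlus added; luminescence read after 10 minutes. Buffer: 100 mM TEA pH 7.6, 5 mM MgCl2, 0.01% Tween-20.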

[18] = molecular target: Galactokinase (Homo sapiens) (UniProt P51570); assay: qHTS Validation Assay for Inhibitors of Human Galactokinase (GALK) (AID 493189)
Method in brief: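 GALK (5 nM) with 35 uM ATP and 100 uM galactose in HEPES pH 8.0 with MgCl2, NaCl, DTT and BSA. Reaction ran 1 h at room temperature. Residual ATP read by Kinase-Glo Plus luminescence.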

Measured: Potency

Cc1nnc2n1-c1ccc(Cl)cc1C(c1ccccc1)=NC2
inactive: [1]

O=C1Nc2ccc(Cl)cc2C(c2ccccc2)=NC1O (stereo not given)
inactive: [1]

O=c1[nH]oc2c1CCNC2
not listed: [1] | [18]
inactive: all other assays above

NC(=O)c1cc([N+](=O)[O-])cc([N+](=O)[O-])c1
inactive: [1]

CN1C(=O)CC(=O)N(c2ccccc2)c2cc(Cl)ccc21
inactive: [1]

CN=C(NC#N)NCCSCc1nc[nH]c1C
inactive: [4]

CN1C(=O)CCS(=O)(=O)C1c1ccc(Cl)cc1 (stereo not given)
not listed: [1]
inactive: all other assays above

CN(C)C(=O)Oc1ccc[n+](C)c1
inactive: [4]
active: [5] 6.7 nM
